# EphB4 ephrin blk = EphB4-ephrin-B2 interaction antagonism. AID 720. P54760. inhibition, % at 7 µM. hit rate 0.15% among 97,000. EphB4 LBD / TNYL-RAW-Alexa532 peptide, fluorescence polarization;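 active means inhibition above the screen-wide mean inhibition plus 3 SD, cut at about 15% in these data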;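 further: 0% = DMSO wells and 100% = excess unlabeled TNYL-RAW peptide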
# CYP2C9 inhib = inhibitors of human CYP2C9; P11712; hit rate 20% among 96,000; inhibition, % at 5 µM; CYP2C9 Supersomes, luciferin-H conversion, luminescence;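 active means blocking of liver enzyme CYP2C9 beyond about 50% at 5 µM, limit read from the data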
# Target sequence (P11712 whole entry, looked up): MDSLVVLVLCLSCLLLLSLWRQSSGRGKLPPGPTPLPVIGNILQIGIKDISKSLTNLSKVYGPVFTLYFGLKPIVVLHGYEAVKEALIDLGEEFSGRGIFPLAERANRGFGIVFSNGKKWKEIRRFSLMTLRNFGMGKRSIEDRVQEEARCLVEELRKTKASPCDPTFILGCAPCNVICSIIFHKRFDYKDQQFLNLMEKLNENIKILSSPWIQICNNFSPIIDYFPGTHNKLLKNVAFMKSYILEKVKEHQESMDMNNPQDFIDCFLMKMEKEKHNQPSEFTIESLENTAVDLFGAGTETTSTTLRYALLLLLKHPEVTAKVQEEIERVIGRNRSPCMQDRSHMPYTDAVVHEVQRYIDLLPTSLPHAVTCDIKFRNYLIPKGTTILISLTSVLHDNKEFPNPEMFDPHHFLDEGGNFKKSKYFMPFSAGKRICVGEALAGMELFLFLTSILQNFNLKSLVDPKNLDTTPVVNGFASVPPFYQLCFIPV
# CYP2C19 inhib = blocks human cytochrome P450 2C19 | inhibition, % at 5 µM | P33261 | CYP2C19 Supersomes, luciferin-H EGE luminescence, 30 min | hit rate 21% among 96,000;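 active means CYP2C19 inhibition above a set limit at 5 µM in the primary screen, cut at about 50% in these data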;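 further: plate controls were negative control wells for no effect and 2.5 mM tranylcypromine positive control for full effect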
# CYP2C9 act = activators of human CYP2C9 | activation factor at 5 µM | hit rate 1.4% among 96,000 | P11712 | recombinant CYP2C9, luciferin-H conversion, luminescence; stronger effect = higher value; factor 1 = untreated enzyme, 0 = blocked | AID 1024;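 active means activation factor of 2 or more for CYP2C9 at a 5 µM dose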;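 further: 0 = sulfaphenazole-blocked wells and 1 = vehicle-only wells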
# CYP2C19 act = increases human CYP2C19 enzyme activity; 96,000 tested, under 10 active; AID 1025; activation factor at 5 µM; recombinant CYP2C19, luciferin-H EGE luminescence; stronger effect = higher value; 0 = fully inhibited enzyme, 1 = untreated enzyme;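 active means activation factor of at least 2 at 5 µM in the primary screen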;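 further: 0 = wells with 2.5 mM tranylcypromine and 1 = vehicle-only wells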
# * = called active by the depositor; . = no result shown. Rows were chosen to be rich in hits. Some 27% of all compounds tested hit in one or more screens of this group.
SMILES,EphB4 ephrin blk,CYP2C9 inhib,CYP2C19 inhib,CYP2C9 act,CYP2C19 act
c1ccc(-c2nnc(CSc3nc4ccccc4[nH]3)o2)cc1,-3.4,66.8*,89.8*,0.3,0.1
N#CCSc1nc(N)c(C#N)c(C2CCCCC2)c1C#N,-5.2,52.8*,10.6,0.5,0.9
Cc1ccc2c(c1)nnn2C1CCN(C(=O)C2CCCCC2)CC1,.,60.9*,90.7*,0.4,0.1
Cc1cc(NC(=O)CCCSc2nc(-c3ccco3)cc(C(F)(F)F)n2)no1,-5.6,21.2,8.1,0.8,0.9
COc1ccc(N(CC(=O)N2CCc3ccccc3C2)S(C)(=O)=O)cc1OC,-14.7,-6.3,16.5,1.1,0.8
O=C(Cc1ccccc1)Nc1nc2ccccc2[nH]1,0.5,34.5,42.1,0.7,0.6
COc1ccc(S(=O)(=O)/N=C2/NC(=O)/C(=C\c3cc(OC)c(OC)cc3[N+](=O)[O-])S2)cc1,1.6,99.8*,14.1,0,0.9
Cc1ccc(C2N(c3cccc(Cl)c3)C(=O)C3CCCN32)o1 (stereo not drawn),4.7,-5.5,6.2,1.1,0.9
COc1ccc(S(=O)(=O)N(C)CC(=O)N2CCN(Cc3ccccc3)CC2)cc1C,5.7,-137.0,32.3,2.4*,0.7
CC(C)Cn1cc(C(=O)NCCCOC(C)C)c2c3ccccc3n(C)c2c1=O,-3.5,34.4,18.7,0.7,0.8
CC(=O)c1cccc(NC(=O)Nc2cnn(Cc3ccc(Cl)cc3Cl)c2)c1,-5.8,-2.6,-7.0,1,1.1
O=S1(=O)C[C@@H](O)[C@@H](Nc2ccc(Cl)cc2)C1,1.4,7.2,14.4,0.9,0.9
CCc1cc(C(=O)NNC(=S)Nc2cccc(C)c2)cs1,-0.2,.,.,.,.
N#Cc1c(SCC(=O)O)nc(N2CCCCC2)c2c1CCCC2,0.8,46.9,-5.7,0.5,1.1
CCOC(=O)c1ccccc1N1C(=O)CSC1=S,-2.9,19.0,29.4,0.8,0.7
C=CCOc1ccc(CNc2nn[nH]n2)cc1OC,-2.5,17.6,81.0*,0.8,0.2
CCc1ccc(CNCc2cccnc2)cc1,8.2,21.7,79.6*,0.8,0.2
CC(C)CC(=O)Nc1ccccc1N1CCOCC1,7.7,4.4,13.6,1,0.9
COCc1nc2ccccc2n1CCCOc1ccccc1,-0.2,77.7*,97.3*,0.2,0
O=C(COc1ccc(F)cc1)c1ccc2c(c1)CCCC2,-1.9,.,.,.,.
CS(=O)(=O)N(CC(=O)NCc1ccc2c(c1)OCO2)c1ccc(Cl)cc1,4.9,12.3,41.0,0.9,0.6
CC/C(=N\NC(=O)c1ccncc1)C12CC3CC(CC(C3)C1)C2,-1.0,14.1,93.9*,0.9,0.1
CC(=O)NCCc1ccc(S(=O)(=O)NCc2ccc3c(c2)OCO3)cc1,-10.4,46.6,61.1*,0.5,0.4
CCC(=O)N1CCN(c2ccccc2NC(=O)COc2cccc(C)c2)CC1,-3.3,57.8*,40.2,0.4,0.6
CC12C(=O)N(c3nccs3)C(=O)C1C1C=CC2C1 (stereo not drawn),5.3,2.6,64.9*,1,0.4
SMILES,EphB4 ephrin blk,CYP2C9 inhib,CYP2C19 inhib,CYP2C9 act,CYP2C19 act
O=C(CN1CCN(Cc2ccccc2Cl)C1=O)NC1CCCCCC1,2.2,-79.7,60.5*,1.8,0.4
O=C(NCc1ccncc1)C1COc2ccccc2O1 (stereo not drawn),-0.4,37.3,50.6*,0.6,0.5
CCOC(=O)N1CCN(C(=O)Cc2ccc(Cl)cc2)CC1,.,64.4*,54.0*,0.4,0.5
COc1cccc(Cn2c(C3CC3)nc3ccc(NC(=O)c4ccco4)cc3c2=O)c1,-5.7,6.4,6.4,0.9,0.9
CCCCC(c1nnnn1Cc1ccco1)N1CCN(c2nc3ccccc3s2)CC1 (stereo not drawn),-1.6,91.4*,94.6*,0.1,0.1
CCCCS(=O)(=O)c1sc2nc(C)cc(C)c2c1N,6.5,-165.4,89.4*,2.7*,0.1
O=C(Cc1ncc(C(F)(F)F)cc1Cl)Nc1ccc(F)cc1,-1.4,9.8,91.2*,0.9,0.1
N#Cc1ccc(-c2ccc(F)cc2)nc1Oc1ccc(F)cc1,1.9,33.0,36.2,0.7,0.6
CCOC(=O)C1CCN(C(=O)CC(C)c2ccccc2)CC1 (stereo not drawn),2.9,4.5,18.9,1,0.8
CCOC(=O)C1CCN(C(=O)CN(C)S(=O)(=O)c2cc(C)ccc2OC)CC1,1.1,54.2*,44.7,0.5,0.6
CCOc1cc(/C=N/n2cnnc2)ccc1O,5.9,10.9,17.7,0.9,0.8
CCC(=O)OCCCCCCOc1ccc(C(=O)O)cc1,1.6,-11.5,62.6*,1.1,0.4
O=C(Cc1ccccc1)NCCSCc1ccc(Cl)cc1,-0.2,62.7*,26.8,0.4,0.7
CC1CCN(S(=O)(=O)c2csc(C(=O)Nc3ccccc3)c2)CC1,6.5,28.4,9.2,0.7,0.9
Cc1cc(NC(=O)CN2CCN(c3ccccc3O)CC2)no1,-8.2,44.5,27.4,0.6,0.7
CCOC(=O)CC(=O)Nc1ccc(C(=O)OCC)cc1,2.7,24.7,26.6,0.8,0.7
Cc1cc(C(=O)Nc2ccc(S(=O)(=O)Nc3onc(C)c3C)cc2)cs1,-3.5,.,.,.,.
CCOC(=O)c1c(C)nc2c(c1-c1ccc(OC)cc1)C(=O)CC(C)(C)C2,1.0,17.6,13.2,0.8,0.9
Cc1ccc(NC(=S)N/N=C/c2ccc(OCCC(C)C)cc2)c(C)c1,-3.5,64.7*,23.5,0.4,0.8
Nc1cc(N)nc(SCC(=O)N2CCN(C(=O)c3ccco3)CC2)n1,-4.5,1.8,-0.8,1,1
O=C(COC(=O)CSc1nnc(-c2ccc(Cl)cc2)o1)NCc1ccc2c(c1)OCO2,-6.9,-20.7,-3.9,1.2,1
CCCCn1c(C(C)NC(=O)COC)nc2ccccc21 (stereo not drawn),4.9,.,.,.,.
O=C(COC(=O)C1(c2ccc(Cl)cc2)CCCC1)NC1CCS(=O)(=O)C1 (stereo not drawn),-2.7,4.0,27.1,1,0.7
Cc1ccc(N/N=C/c2c(O)cc(C)oc2=O)cc1,-11.4,50.0*,36.9,0.5,0.6
COc1ccc(-c2[nH]c(-c3ccc(C)cc3)nc2SCC(=O)NCc2ccco2)cc1OC,-2.7,43.7,63.9*,0.6,0.4
CSc1ccccc1NS(=O)(=O)c1ccc2c(c1)OCCO2,-3.1,-170.1,79.1*,2.7*,0.2
Cc1onc(-c2ccccc2Cl)c1-c1nc(-c2ccncc2)no1,-1.7,87.6*,98.7*,0.1,0
Cc1ccc(C(C)C)c(OCCNS(C)(=O)=O)c1,0.7,4.0,7.3,1,0.9
Cc1ccccc1NC(=O)Cc1nc(CSc2nnc(-c3ccc4c(c3)OCO4)o2)cs1,-7.2,-8.4,62.7*,1.1,0.4
COc1ccc(C(=O)Nc2ccc(Cl)cc2C(=O)NCc2ccco2)cc1OC,-1.4,62.7*,28.7,0.4,0.7
